# Data as given in PubChem BioAssay (NCATS).
# Where “and” joins values, the source holds several entries; their conditions need not be identical. Equal values may be shown once. Inconclusive results are not listed. A call without a number means that no potency is given here. Calls of active or inactive are those of the source. Unless noted, calls follow the shape of the dose curve; as a rule, active = well fitted curve in the direction sought with a large enough effect; inconclusive = small, poorly fitted or top-dose-only effect, or another doubt; inactive = no such curve, though single readings can be large; an effect the other way counts as inactive or inconclusive.
# Tests used:
# [1] = Cell Proliferation Assay against the TMD8 Cell Line (AID 651645); conditions: TMD8 DLBCL cell line proliferation/viability; at 46.1 µM (top of the series);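 also: cells exposed to compound for 48 h before reading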
# Outline: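 Viability by CellTiter-Glo after 48 h compound exposure of 500 log-phase TMD8 cells per well (RPMI, 5% FBS). Percent activity scaled between DMSO (100%) and 9.2 uM final bortezomib (0%).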
# [2] = Cell Proliferation Assay against the HBL1 Cell Line (AID 651646); conditions: HBL1 DLBCL cells; at 46.1 µM (top of the series);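 also: cells exposed to compound for 48 h before reading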
# Text: One class of targeted therapeutics showing early clinical success in killing of ABC DLBCL lines are small molecule inhibitors of the Bruton tyrosine kinase (BTK) 11.
# Prior to any combination assays, using an NCATS developed oncology compound library called the Mechanism of Interrogation Plate (MIPE), two well studied ABC DLBCL lines (TMD8 and HBL1) were screened using a cell viability assay (CellTiterGlo) and a 12-point titration series for each single agent. These initial experiments offered insight into the concentration range that offered the best coverage of activity and non-activity to assure relevant data is generated. […]
# A total of 500 log growing HBL1 cells are seeded per well in 5 uL of a RPMI with glutamine (or Glutamax), without phenol red plus 5% FBS and 1X Pen/Strep into 1536 -solid white high base tissue culture treated Greiner One Bio Plates (789173-F) using a multidrop combi dispenser and a small sterile cassette. […] The plates are then spun at 1000 rpms to remove bubbles and incubated for 15 minutes at room temperature before read on a ViewLux using a luminescent filter with a 10 second exposure. The relative luciferase units are used to calculated percent activity using DMSO as 100% and Bortezomib as 0%.
# [3] = Cell Proliferation Assay against the TMD8 Cell Line (Caspase readout at 16 hrs) (AID 651712)
# Outline: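 16 h, 37 °C, TMD8 (500 cells/well), RPMI/5% FBS no phenol red; Caspase-Glo 3/7, 15 min RT, luminescence; %act: DMSO 0, bortezomib 9.2 uM final 100.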
# [4] = Cell Proliferation Assay against the TMD8 Cell Line (Caspase readout at 8 hrs) (AID 651713)
# Outline: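 Apoptosis read-out: Caspase-Glo luminescence after 8 h compound exposure of TMD8 lymphoma cells at 37C, 5% CO2. Signals were normalized as percent activity between DMSO and bortezomib (9.2 uM final) controls.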
# [5] = qHTS assay for small molecule agonists of the antioxidant response element (ARE) signaling pathway (AID 651741; active = well fitted activation curve with a large enough effect in the signal ratio; the % refers to the signal ratio)
# Outline: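 Reporter: beta-lactamase under ARE, stably in HepG2. Exposure: 16 h, 37 C, compounds delivered in DMSO by pin tool after 5 h cell preincubation. Readout: FRET substrate fluorescence after 2 h at RT.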
# [6] = qHTS assay for small molecule activators of the p53 signaling pathway (AID 651743; active = well fitted activation curve with a large enough effect in the signal ratio, not every such curve was filed as active; the % refers to the signal ratio; also: potency is read from the fitted curve at half-maximal effect); conditions: HCT-116 p53RE-bla, beta-lactamase FRET ratio, 16 h; activation: stronger effect = higher value
# Outline: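 Agonist-mode quantitative HTS in HCT-116 cells carrying a p53-response-element beta-lactamase reporter; 16 h compound treatment at 37 C, then FRET substrate loading for 2 h at room temperature and fluorescence read.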
# [7] = qHTS assay for small molecule activators of the nuclear factor-kappa B (NF-kB) signaling pathway (AID 651749; active = well fitted activation curve with a large enough effect in the signal ratio; the % refers to the signal ratio); conditions: NF-kB-bla ME-180 cells, beta-lactamase FRET ratio, 16 h; stronger effect = higher value
# Outline: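 Human ME-180 cervical cells with an NF-kB-bla construct; compounds added via 23 nL pin transfer, DMSO as vehicle; incubation 16 hr. Reporter activity measured by FRET disruption.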
# [8] = molecular target: Tumor necrosis factor (Homo sapiens) (UniProt P01375); experiment: qHTS assay to identify small molecules that stimulate Tumor Necrosis Factor-alpha (TNF-alpha) secretion (AID 651757; active = well fitted curve in the direction sought with a large enough effect in the signal ratio; the % refers to the signal ratio)
# Outline: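 Secreted TNF-alpha quantified by TR-FRET sandwich of two labeled anti-TNF-alpha antibodies, incubated 3 hr at room temperature. Preceded by 17 hr, 37 C compound treatment of THP-1 cells at 3000 cells/well.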
# [9] = qHTS assay for small molecule disruptors of the mitochondrial membrane potential - 1 hr assay (AID 651754; calls by dose curve; also: nearly all actives have a fitted effect of over 35% in size)
# Outline: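 Mitochondrial potential in living HepG2 cells after 1 hr compound treatment at 37C was read with Mito-MPS dye added for a further 30 min. Red aggregate and green monomer fluorescence were measured; loss of potential leaves dye as cytoplasmic monomers.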
# [10] = qHTS assay for small molecule disruptors of the mitochondrial membrane potential - 5 hr assay (AID 651755; calls by dose curve; also: nearly all actives have a fitted effect of over 40% in size)
# Outline: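 Seed HepG2 overnight, add compound, incubate 5 hr at 37C and 5% CO2, stain 30 min with Mito-MPS, then measure monomer (490/535 nm) and aggregate (540/590 nm) fluorescence.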
# Sequence of Tumor necrosis factor (Homo sapiens) (P01375 whole entry, looked up): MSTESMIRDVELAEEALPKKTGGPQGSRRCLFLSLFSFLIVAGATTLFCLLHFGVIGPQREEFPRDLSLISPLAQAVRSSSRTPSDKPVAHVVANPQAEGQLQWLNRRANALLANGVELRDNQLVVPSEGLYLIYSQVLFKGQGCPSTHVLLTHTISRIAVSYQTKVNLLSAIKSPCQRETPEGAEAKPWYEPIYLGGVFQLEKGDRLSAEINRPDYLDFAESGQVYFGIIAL
structure (smiles),measurement,setting,value
O=P1(N(CCCl)CCCl)NCCCO1 (centres undefined),viability (% of control),[1],114%
same,"viability, percent of control",[2],108%
same,outcome,[3],inactive
same,outcome,[4],inactive
same,Potency,[5],inactive
same,activation,[6],-1.12% (inactive) and -2.77% (inactive)
same,activation,[7],-0.934% (inactive) and -1.34% (inactive)
same,outcome,[8],inactive
O=C(O)CCCc1ccc(N(CCCl)CCCl)cc1,Potency,[6],22.4 µM (active) and 35.5 µM (active)
same,activation,[7],0.602% (inactive) and -1.35% (inactive)
C[C@]12CCC(=O)C=C1CC[C@@H]1[C@@H]2CC[C@]2(C)C(=O)CC[C@@H]12,activation,[6],-1.07% (inactive) and 0.979% (inactive)
same,Potency,[9],inactive
same,Potency,[10],inactive
same,outcome,[8],inactive
